Reference: PubChem BioAssay (Tox21)
“And” between values parts separate entries of the source, which are not always exact repeats. Equal entries are not always repeated. Records with an inconclusive call do not appear. Where a structure was tested more than once in an assay, its records may differ in their call. The source made the active and inactive calls. Unless noted, calls follow the shape of the dose curve; as a rule, active = well fitted curve in the direction sought with a large enough effect in the repeat runs; inconclusive = weak or mixed curves; inactive = no such curve, though single readings can be large; an effect the other way counts as inactive or inconclusive.

Experiments:
[1] = target: Glucocorticoid receptor (Homo sapiens) (UniProt P04150); assay: qHTS assay to identify small molecule agonists of the glucocorticoid receptor (GR) signaling pathway (AID 720691; active = well fitted activation curve with a large enough effect in the signal ratio in the repeat runs, not every such curve was filed as active; the % refers to the signal ratio; also: potency is read from the fitted curve at half-maximal effect)
Method in brief: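 Measures GR pathway activation through a GRE-beta-lactamase reporter stably integrated in HeLa cells, with 18 h compound treatment at 37 C and fluorescence detection using a FRET substrate.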

[2] = target: Androgen receptor (Homo sapiens) (UniProt P10275); assay: qHTS assay to identify small molecule agonists of the androgen receptor (AR) signaling pathway using the MDA cell line (AID 743040; also: nearly all actives have a fitted effect of over 20% in size)
Method in brief: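 Luciferase read-out, ONE-Glo, 30 min RT. Cells: MDA-kb2 AR-luc, MMTV promoter with AR and GR response elements. Compound exposure 16 h, 37C, 0% CO2, after 5 h pre-incubation. qHTS agonist mode.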

[3] = qHTS assay to identify small molecule antagonists of the androgen receptor (AR) signaling pathway using the MDA cell line - cell viability counter screen (AID 743041; also: nearly all actives have a fitted effect of over 45% in size; also: potency is read from the fitted curve at half-maximal effect)
Method in brief: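 Cytotoxicity counter screen: MDA-kb2 AR-luc cells, compound + R1881, 16 h, 37C, 0% CO2; CellTiter-Fluor added at 15.5 h, fluorescence read after 30 min.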

[4] = system: thyroid hormone receptor (rat, GH3 cells); assay: qHTS assay to identify small molecule agonists of the thyroid receptor (TR) signaling pathway (AID 743066; calls by dose curve)
[5] = qHTS assay for small molecule activators of the heat shock response signaling pathway - cell viability counter screen (AID 743209); also: nearly all actives have a fitted effect of over 50% in size; also: potency is read from the fitted curve at half-maximal effect
Method in brief: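 To flag cytotoxic compounds, HSE-bla HeLa cells plated at 1500 cells/well were dosed for 5 h at 37 C, followed by the reporter FRET read and then CellTiter-Glo, with luminescence recorded 30 min after reagent addition.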

[6] = qHTS assay to identify small molecule agonists of the vitamin D receptor (VDR) signaling pathway - cell viability counter screen (AID 743224); also: nearly all actives have a fitted effect of over 50% in size; also: potency is read from the fitted curve at half-maximal effect
Method in brief: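 Counter screen for cytotoxicity: VDR-bla cells at 2,000 cells/well, 16 h compound exposure, then CellTiter-Glo luminescence after the beta-lactamase measurement.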

[7] = qHTS assay to identify small molecule agonists of the retinoic acid receptor (RAR) signaling pathway (AID 1159553)
Method in brief: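 6 hr compound exposure (DMSO vehicle) of overnight-plated C3RL4 RARE-luc cells at 37 C; luminescence quantified after 30 min RT with luciferase reagent.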

[8] = target: Glucocorticoid receptor (Homo sapiens) (UniProt P04150); assay: qHTS assay to identify small molecule antagonists of the glucocorticoid receptor (GR) signaling pathway (AID 720692; active = well fitted inhibition curve with a large enough effect in the signal ratio in the repeat runs, not every such curve was filed as active; the % refers to the signal ratio; also: potency is read from the fitted curve at half-maximal effect)
Method in brief: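 Tox21 10K library screened in concentration-response for blockade of dexamethasone (5 nM final)-induced GRE-bla reporter activity in HeLa cells; 18 h treatment, fluorescence read.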

[9] = qHTS assay to identify small molecule antagonists of the estrogen receptor alpha (ER-alpha) signaling pathway using the BG1 cell line (AID 743080; calls by dose curve;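 also: BG1 cells stimulated with 17beta-estradiol alongside compound; nearly all actives have a fitted effect of over 25% in size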; also: potency is read from the fitted curve at half-maximal effect)
Method in brief: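 Seeding, 24 h rest, compound transfer from DMSO, 17beta-estradiol addition, 21.5 h incubation, CellTiter-Fluor (30 min, 37 C), then ONE-Glo (30 min, room temperature): this sequence was run on BG1-Luc-4E2 reporter cells.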

[10] = qHTS assay to identify small molecule antagonists of the retinoid-related orphan receptor gamma (ROR-gamma) signaling pathway - cell viability counter screen (AID 1159520); also: nearly all actives have a fitted effect of over 50% in size; also: potency is read from the fitted curve at half-maximal effect
Method in brief: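 Tet-on ROR gamma CHO cells were given compounds for 2 hr, then doxycycline hyclate at 1 uM final, and incubated 16 hr at 37 C. Viability was measured as ATP content by CellTiter-Glo luminescence.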

[11] = qHTS assay for small molecule disruptors of the mitochondrial membrane potential - cell viability (AID 720634; calls by dose curve; also: nearly all actives have a fitted effect of over 20% in size; also: potency is read from the fitted curve at half-maximal effect)
Method in brief: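 In this qHTS format, HepG2 cells plated overnight were pinned with compound, incubated 1 hr, and assayed for ATP luminescence with CellTiter-Glo after m-MPI dye addition.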

[12] = qHTS assay to identify small molecule antagonists of the peroxisome proliferator-activated receptor gamma (PPARg) signaling pathway - cell viability counter screen (AID 743194); conditions: Potency: co-treated with 50 nM rosiglitazone unless noted; also: nearly all actives have a fitted effect of over 55% in size; also: potency is read from the fitted curve at half-maximal effect
Method in brief: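 Cytotoxicity counter screen in PPARg-bla HEK293H cells, same wells as reporter assay. Compounds plus 50 nM rosiglitazone (final) for 17 h at 37 C, then viability read by CellTiter-Glo luminescence.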

[13] = qHTS assay for small molecule agonists of the antioxidant response element (ARE) signaling pathway - cell viability counter screen (AID 743203; calls by dose curve; also: nearly all actives have a fitted effect of over 55% in size; also: potency is read from the fitted curve at half-maximal effect)
Method in brief: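 Parallel cytotoxicity read-out for the ARE-bla screen: HepG2 reporter cells, 16 hrs with compounds, then CellTiter-Glo luminescence.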

[14] = qHTS assay to identify small molecule antagonists of the peroxisome proliferator-activated receptor delta (PPARd) signaling pathway - cell viability counter screen (AID 743213); also: nearly all actives have a fitted effect of over 50% in size; also: potency is read from the fitted curve at half-maximal effect
Method in brief: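 Same-well viability: cells pre-incubated 5 h, dosed with compound plus 300 nM L165041, kept 17 h at 37 C, FRET substrate 2 h RT, then CellTiter-Glo 30 min RT and luminescence.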

[15] = qHTS assay to identify small molecule agonists of the farnesoid-X-receptor (FXR) signaling pathway - cell viability counter screen (AID 743218); also: nearly all actives have a fitted effect of over 45% in size; also: potency is read from the fitted curve at half-maximal effect
Method in brief: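 Same-well cytotoxicity check on FXR-UAS-bla HEK 293T cells: 5 h attachment, 16 h compound at 37 C, CellTiter-Glo luminescence read at room temperature after 30 min.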

[16] = qHTS assay to identify small molecule antagonists of the vitamin D receptor (VDR) signaling pathway - cell viability counter screen (AID 743225); also: nearly all actives have a fitted effect of over 50% in size; also: potency is read from the fitted curve at half-maximal effect
Method in brief: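 Compounds were pinned onto VDR-bla HEK 293T cells together with 1-alpha,25-dihydroxyvitamin D3 at 3 nM final. After 16 h at 37C and 5% CO2 plus the reporter readout, cell viability was measured by CellTiter-Glo luminescence (30 min, room temperature).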

[17] = qHTS assay to identify small molecule agonists of the hypoxia (HIF-1) signaling pathway (AID 1224846; active = well fitted activation curve with a large enough effect in the signal ratio in the repeat runs, not every such curve was filed as active; the % refers to the signal ratio)
Method in brief: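 Reporter induction in HRE-bla ME-180 cells is taken as agonism: cells sit 5 hrs after plating, receive compounds or DMSO only, incubate 17 hrs at 37C under 5% CO2, and are loaded with CCF4-AM for beta-lactamase FRET measurement.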

[18] = qHTS assay for small molecule agonists of the p53 signaling pathway - cell viability (AID 651633; calls by dose curve; also: nearly all actives have a fitted effect of over 30% in size; also: potency is read from the fitted curve at half-maximal effect)
Method in brief: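 p53RE-bla cells were treated with compound for 16 hours at 37 C. Cytotoxicity was then measured as CellTiter-Glo luminescence after 30 min at room temperature.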

[19] = target: Vitamin D3 receptor (Homo sapiens) (UniProt P11473); assay: qHTS assay to identify small molecule agonists of the vitamin D receptor (VDR) signaling pathway (AID 743222; calls by dose curve)
Method in brief: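 Using LiveBLAzer B/G FRET detection, agonism was scored in VDR-bla cells exposed overnight (16 h, 37C) to DMSO-dissolved compounds; substrate incubation was 2 h at room temperature.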

[20] = target: Peroxisome proliferator-activated receptor delta (Homo sapiens) (UniProt Q03181); assay: qHTS assay to identify small molecule agonists of the peroxisome proliferator-activated receptor delta (PPARd) signaling pathway (AID 743212; calls by dose curve)
Method in brief: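 Read-out: beta-lactamase FRET fluorescence after 2 h room-temperature incubation with LiveBLAzer B/G substrate. Cells were HEK293H carrying a UAS-bla reporter for PPARd, treated at 37 C with DMSO-dissolved compounds.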
% is scaled to controls: 0 for no effect and ±100 for the full control effect.

Glucocorticoid receptor (Homo sapiens), sequence (P04150 whole entry, looked up): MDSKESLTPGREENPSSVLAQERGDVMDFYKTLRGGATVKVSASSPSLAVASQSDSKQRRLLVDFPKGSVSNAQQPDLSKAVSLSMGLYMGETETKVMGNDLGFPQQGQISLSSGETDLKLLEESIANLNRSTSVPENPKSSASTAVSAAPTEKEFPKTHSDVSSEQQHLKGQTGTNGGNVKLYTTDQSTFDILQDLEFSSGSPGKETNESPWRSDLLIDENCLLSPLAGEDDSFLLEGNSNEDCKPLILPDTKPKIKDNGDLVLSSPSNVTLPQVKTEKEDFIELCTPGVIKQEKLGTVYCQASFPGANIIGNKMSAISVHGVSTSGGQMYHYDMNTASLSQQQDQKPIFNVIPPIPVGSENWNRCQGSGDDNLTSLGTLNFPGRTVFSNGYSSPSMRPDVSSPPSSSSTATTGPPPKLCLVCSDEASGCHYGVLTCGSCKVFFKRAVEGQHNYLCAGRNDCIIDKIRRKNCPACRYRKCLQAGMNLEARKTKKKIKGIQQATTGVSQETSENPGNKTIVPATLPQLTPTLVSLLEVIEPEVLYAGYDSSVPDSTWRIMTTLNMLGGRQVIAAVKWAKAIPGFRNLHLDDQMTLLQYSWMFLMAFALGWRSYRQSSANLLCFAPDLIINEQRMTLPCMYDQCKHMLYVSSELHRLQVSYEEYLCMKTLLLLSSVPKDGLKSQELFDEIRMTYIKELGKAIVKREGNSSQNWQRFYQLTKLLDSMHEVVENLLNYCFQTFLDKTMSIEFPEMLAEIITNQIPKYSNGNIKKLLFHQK
Androgen receptor (Homo sapiens), sequence (P10275 whole entry, looked up): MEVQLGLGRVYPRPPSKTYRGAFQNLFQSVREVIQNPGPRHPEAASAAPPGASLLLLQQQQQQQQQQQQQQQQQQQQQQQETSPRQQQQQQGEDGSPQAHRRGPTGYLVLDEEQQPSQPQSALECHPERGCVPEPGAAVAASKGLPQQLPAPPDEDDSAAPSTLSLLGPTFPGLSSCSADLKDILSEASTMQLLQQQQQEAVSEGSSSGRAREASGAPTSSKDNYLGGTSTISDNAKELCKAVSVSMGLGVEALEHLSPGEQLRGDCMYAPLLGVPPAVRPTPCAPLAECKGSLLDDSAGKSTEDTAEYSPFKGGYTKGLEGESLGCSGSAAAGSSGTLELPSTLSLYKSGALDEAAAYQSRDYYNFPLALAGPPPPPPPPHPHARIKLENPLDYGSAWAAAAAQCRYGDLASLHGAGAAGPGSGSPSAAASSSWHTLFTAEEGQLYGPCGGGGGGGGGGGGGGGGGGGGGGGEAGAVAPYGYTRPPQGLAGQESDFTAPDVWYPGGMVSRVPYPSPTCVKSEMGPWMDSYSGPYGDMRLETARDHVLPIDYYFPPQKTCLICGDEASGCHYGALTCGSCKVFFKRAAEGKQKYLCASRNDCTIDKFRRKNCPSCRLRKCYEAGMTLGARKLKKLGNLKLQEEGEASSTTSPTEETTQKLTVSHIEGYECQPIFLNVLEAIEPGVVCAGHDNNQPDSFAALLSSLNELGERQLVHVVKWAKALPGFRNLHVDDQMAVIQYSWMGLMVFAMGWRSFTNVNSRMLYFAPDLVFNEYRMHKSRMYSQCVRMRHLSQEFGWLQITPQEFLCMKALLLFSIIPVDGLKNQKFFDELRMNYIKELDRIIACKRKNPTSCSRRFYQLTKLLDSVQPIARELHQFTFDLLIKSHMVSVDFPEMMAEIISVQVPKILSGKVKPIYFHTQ
Peroxisome proliferator-activated receptor delta (Homo sapiens), sequence (Q03181 whole entry, looked up): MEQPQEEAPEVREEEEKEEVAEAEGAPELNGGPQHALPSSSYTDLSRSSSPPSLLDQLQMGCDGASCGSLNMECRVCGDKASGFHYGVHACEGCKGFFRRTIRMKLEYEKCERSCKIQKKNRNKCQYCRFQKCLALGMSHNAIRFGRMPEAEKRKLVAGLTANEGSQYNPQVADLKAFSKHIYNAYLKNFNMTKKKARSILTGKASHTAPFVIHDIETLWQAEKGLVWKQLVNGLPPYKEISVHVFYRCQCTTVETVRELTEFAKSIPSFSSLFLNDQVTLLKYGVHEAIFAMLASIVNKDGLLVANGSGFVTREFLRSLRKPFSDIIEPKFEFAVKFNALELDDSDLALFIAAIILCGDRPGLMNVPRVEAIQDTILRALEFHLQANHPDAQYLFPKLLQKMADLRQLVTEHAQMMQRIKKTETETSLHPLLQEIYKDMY
Vitamin D3 receptor (Homo sapiens), sequence (P11473 whole entry, looked up): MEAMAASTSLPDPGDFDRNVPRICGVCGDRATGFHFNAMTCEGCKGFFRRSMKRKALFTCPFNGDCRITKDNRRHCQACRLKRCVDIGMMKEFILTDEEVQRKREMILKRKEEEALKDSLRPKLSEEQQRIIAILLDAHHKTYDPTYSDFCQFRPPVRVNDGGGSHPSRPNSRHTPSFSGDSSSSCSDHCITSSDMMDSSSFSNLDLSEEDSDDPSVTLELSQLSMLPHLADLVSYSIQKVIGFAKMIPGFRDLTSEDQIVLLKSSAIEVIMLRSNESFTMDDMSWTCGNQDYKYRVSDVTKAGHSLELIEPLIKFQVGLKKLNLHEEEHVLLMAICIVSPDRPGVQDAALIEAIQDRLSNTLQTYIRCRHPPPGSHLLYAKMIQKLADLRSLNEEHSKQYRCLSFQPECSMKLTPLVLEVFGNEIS

CO/C=C(/C(=O)OC)c1ccccc1Oc1cc(Oc2ccccc2C#N)ncn1
active: Potency [3] 21.7 µM | Potency [6] 5.22 µM
inactive: Potency [1] | Potency [2] | Potency [4] | Potency [5] | outcome [7]

COc1ccc(C(c2ccc(OC)cc2)C(Cl)(Cl)Cl)cc1
active: Potency [8] 34.5 µM
inactive: Potency [1] | Potency [9] | outcome [7]

Cc1ccc2nc3sc(=O)sc3nc2c1
inactive: activity, negative = cytotoxicity [10] -10.1% [at 19 µM]

c1ccc2c(c1)Sc1ccccc1N2CC1CN2CCC1CC2 (stereo unspecified)
active: Potency [8] 21.3 µM | Potency [12] 26.6 µM | Potency [13] 13.3 µM | Potency [14] 9.44 µM | Potency [15] 10.6 µM | Potency [6] 21.1 µM | Potency [16] 21.3 µM
inactive: Potency [11] | Potency [1] | outcome [17]

COc1cc(OC)c(OC)cc1C=O
inactive: Potency [18] | Potency [11] | Potency [1] | Potency [2] | Potency [3] | Potency [9] | Potency [13] | Potency [14]

CNC(=O)Oc1cc(C)c(SC)c(C)c1
inactive: outcome [17]

O=C(Nc1ccccc1-c1ccc(Cl)cc1)c1cccnc1Cl
inactive: Potency [18] | Potency [1] | Potency [4] | Potency [9] | outcome [7]

CCC(C)=O
inactive: Potency [8]

Nc1ccc([N+](=O)[O-])cc1
inactive: Potency [1] | Potency [2] | Potency [4] | outcome [19]

CN1CSC(=S)N(C)C1
inactive: Potency [18] | Potency [11] | Potency [4] | Potency [12] | Potency [13] | Potency [16]
active: Potency [1] 1.94 µM | Potency [3] 24.3 µM | Potency [14] 7.72 µM and 5.48 µM | Potency [15] 4.87 µM | Potency [6] 6.13 µM and 3.88 µM
inactive and 1.09 µM (active): Potency [5]

OCC(c1ccc(Cl)cc1)c1ccc(Cl)cc1
inactive: Potency [5] | Potency [15] | outcome [19] | outcome [17]
active: Potency [9] 68.6 µM | Potency [16] 54.9 µM

O=[N+]([O-])c1c(Cl)c(Cl)cc(Cl)c1Cl
inactive: Potency [18] | Potency [4] | Potency [9] | Potency [13] | Potency [6] | Potency [10] | outcome [7] | outcome [17]

Cc1nnc2n1-c1sc(CCc3ccc(CC(C)C)cc3)cc1C(c1ccccc1Cl)=NC2C (stereo unspecified)
inactive: Potency [11]
active: Potency [18] 23.7 µM | Potency [12] 29.8 µM [setting not given] | Potency [5] 29.8 µM | Potency [15] 33.5 µM | Potency [16] 23.9 µM

O=C1C(I)=CC(=C(c2cc(I)c(O)c(I)c2)c2ccccc2C(=O)O)C=C1I
active: Potency [8] 16.9 µM and 8.49 µM
inactive: Potency [3] | Potency [4] | Potency [9] | outcome [20] | Potency [14] | Potency [15] | outcome [19] | Potency [16] | Potency [10] | outcome [7]

CCN(CC)C(=O)Cl
inactive: outcome [17]

N#Cc1cc([N+](=O)[O-])ccc1N
inactive: Potency [10] | outcome [17]

CC1COC(Cn2cncn2)(c2ccc(Oc3ccc(Cl)cc3)cc2Cl)O1 (stereo unspecified)
active: Potency [11] 2.43 µM | Potency [8] 43.6 µM | Potency [9] 13.7 µM | Potency [12] 49 µM | Potency [13] 54.5 µM | Potency [15] 49 µM | Potency [6] 54.9 µM | Potency [16] 49 µM
inactive: Potency [18] | Potency [5] | outcome [20] | outcome [7]

ClC(Cl)=C(c1ccc(Cl)cc1)c1ccccc1Cl
inactive: Potency [10] | outcome [17]

Cc1cc(C(C)(C)c2ccc(O)c(C)c2)ccc1O
inactive: Potency [2] | Potency [3] | Potency [4] | outcome [20] | outcome [19]
active: Potency [8] 13.1 µM | Potency [12] 37 µM | Potency [13] 46.2 µM | Potency [6] 33 µM

O=S(=O)(C(Cl)(Cl)Cl)C(Cl)(Cl)Cl
active: Potency [10] 17.2 µM

CCOC(=O)C(O)(c1ccc(Cl)cc1)c1ccc(Cl)cc1
24.8 µM (active) and inactive: Potency [15]
inactive: Potency [2] | Potency [4] | outcome [20] | outcome [19] | outcome [17]
active: Potency [18] 15.5 µM | Potency [11] 30.9 µM | Potency [13] 24.6 µM | Potency [14] 22.1 µM | Potency [6] 7.84 µM and 43.6 µM | Potency [16] 11.1 µM and 38.9 µM
7.84 µM (active) and inactive: Potency [5]

Cc1ccc(N(SC(F)(Cl)Cl)S(=O)(=O)N(C)C)cc1
inactive: Potency [2]
active: Potency [3] 54.5 µM | Potency [12] 7.76 µM | Potency [13] 7.7 µM | Potency [14] 13.8 µM | Potency [15] 13.8 µM | Potency [6] 7.76 µM | Potency [10] 6.11 µM

ClC1=C(Cl)[C@]2(Cl)[C@@H]3[C@@H](Cl)[C@H]4O[C@H]4[C@@H]3C1(Cl)C2(Cl)Cl
active: Potency [12] 43.6 µM
inactive: Potency [18] | Potency [11] | Potency [3] | Potency [9] | outcome [20] | Potency [14] | outcome [19] | outcome [17]

CCc1cccc(C)c1N
inactive: Potency [8]

Cc1cccc(C)c1[N+](=O)[O-]
inactive: Potency [8]

Brc1ccc(-c2ccccc2)cc1
inactive: Potency [8]

Nc1ccc(Cl)cc1Cl
inactive: outcome [20]

Clc1ccccc1-c1ccccc1Cl
inactive: Potency [1] | Potency [3] | Potency [13] | Potency [5] | outcome [20] | Potency [14] | Potency [15] | outcome [19] | Potency [6] | Potency [16] | outcome [7]
